Most compounds without a hit are left out; they make up all but 3.8% or so of the library.
PLK1 PBD block: blocks phosphopeptide binding to human PLK1 polo-box domain. Plk1 PBD binding of FITC phosphopeptide, fluorescence polarization. Potency, µM, hits mostly inhibitors. P53350. 360,000 tested, 2.8% active; note: series mostly up to about 57 µM; nearly all actives have a fitted effect of over 65% in size
CBFb-RUNX1 inh: blocks binding between human CBF-beta and RUNX1 | Potency, µM (doses to about 59.8 µM), usual class: inhibitors | 230,000 tested, under 10 active | Q01196+Q13951 | AID 1477 | AlphaScreen CBFb-His/RUNX1-biotin binding, biochemical
Target sequence (Q01196 whole entry, looked up): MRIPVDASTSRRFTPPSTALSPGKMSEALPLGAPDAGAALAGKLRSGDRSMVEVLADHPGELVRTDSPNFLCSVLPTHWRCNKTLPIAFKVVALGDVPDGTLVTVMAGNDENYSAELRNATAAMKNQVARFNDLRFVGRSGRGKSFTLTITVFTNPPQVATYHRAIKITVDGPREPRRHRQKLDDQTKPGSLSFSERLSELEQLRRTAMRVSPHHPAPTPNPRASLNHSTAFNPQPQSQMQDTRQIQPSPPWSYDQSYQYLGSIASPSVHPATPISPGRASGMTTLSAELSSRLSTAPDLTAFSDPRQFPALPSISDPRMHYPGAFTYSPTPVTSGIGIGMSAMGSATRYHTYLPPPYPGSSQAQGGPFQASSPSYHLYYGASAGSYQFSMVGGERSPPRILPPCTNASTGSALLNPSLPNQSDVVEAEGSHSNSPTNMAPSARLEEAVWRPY
Target sequence (Q13951 whole entry, looked up): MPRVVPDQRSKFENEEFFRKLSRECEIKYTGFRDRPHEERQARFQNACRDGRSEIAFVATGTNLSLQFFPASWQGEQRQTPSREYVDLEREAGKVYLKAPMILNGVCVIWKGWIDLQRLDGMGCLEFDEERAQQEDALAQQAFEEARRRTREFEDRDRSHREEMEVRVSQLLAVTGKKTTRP
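Inhibition was taken as any reduction in AlphaScreen signal from the CBF-beta–RUNX1 pair (His and biotin tags, 30 nM each), measured after compound (15 min) and bead (90 min) incubations at room temperature.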
hERG WT inh: blocks the wildtype human KCNH2 potassium channel; Q12809; U2OS, BacMam KCNH2, thallium flux FluxOr; stronger effect = lower value; activity change, % at 1.84 µM; 340,000 tested, 0.37% active;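 active = maximum activity change below -70%; inconclusive = maximum activity change between -70% and -50%; inactive = maximum activity change above -50%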
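U2OS cells were transduced with wild-type KCNH2 virus (2.03 x 10^8 / mL) for 4 h at room temperature, then cultured overnight at 37 C. Thallium flux was read with FluxOr dye. Rate constants were normalized to DMSO controls.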
MBNL1 CUG block: MBNL1-poly(CUG) RNA binding inhibition | Q9NR56 | TR-FRET MBNL1-His/biotin-(CUG)12 binding, 665/545 ratio | Potency, µM (doses to about 57.5 µM), hits mostly inhibitors | 280,000 tested, 0.036% active | AID 2675; active = well fitted inhibition curve with a large enough effect in the signal ratio, with a control signal flat, not every such curve was filed as active; inconclusive = small, poorly fitted or top-dose-only effect, or effect the other way, or a change in a side signal; inactive = no such curve, though single readings can be large or run the other way; the % refers to the signal ratio
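Inhibition of protein-RNA binding appears as loss of TR-FRET between terbium anti-His antibody on MBNL1-His and streptavidin-XL665 on biotin-(CUG)12. Activity is normalized to buffer-only and uninhibited-complex controls.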
KCNH2 3.1 block: blocks the human KCNH2 3.1 channel isoform; U2OS KCNH2 3.1, thallium flux FluxOr; stronger effect = lower value; activity change, % (tested at about 1.8 µM); 340,000 tested, 0.95% active; AID 720553;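 active = maximum activity change below -70%; inconclusive = maximum activity change from -70% to -50%; inactive = maximum activity change above -50%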;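 note: thallium influx rate constant from kinetic fluorescence after stimulation buffer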
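We transduce U2OS cells with the mutant 3.1 virus, culture them overnight, load FluxOr with Red40 quencher for 45 min, then add stimulation buffer and read kinetically for 2 min to derive a normalized rate constant.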
VDR inh: inhibitors of human vitamin D receptor. P11473. VDR-SRC2-3 peptide fluorescence polarization, 2 h. Potency, µM, usual class: inhibitors. 400,000 tested, 0.93% active
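FP read-out; VDR + SRC2-3 coactivator peptide; 23 nl compound by pintool; 2 h RT incubation; reagents held at 4 deg C, protected from light.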
A number is an active result; - = inactive; ? = inconclusive; . = not tested or not shown. Unless noted, calls come from the whole dose curve; as a rule, active = well fitted curve in the direction sought with a large enough effect; inconclusive = small, poorly fitted or top-dose-only effect, or another doubt; inactive = no such curve, though single readings can be large; an effect the other way counts as inactive or inconclusive.

SMILES	PLK1 PBD block	CBFb-RUNX1 inh	hERG WT inh	MBNL1 CUG block	KCNH2 3.1 block	VDR inh
O=C(Nc1cc(C(F)(F)F)ccc1N1CCOCC1)c1c(F)c(F)c(F)c(F)c1F	30µM	-	-	-	-	-
CCOC(=O)C(C)(C)n1nnc(-c2ccc([N+](=O)[O-])cc2)n1	-	-	-	-	-82.8	?
CCn1c(=O)cc(OCC(=O)N2CCN(c3ccc(C)cc3)C(C)C2)c2ccccc21 (centres undefined)	.	.	.	.	.	-
CC(=O)c1cccc(NC(=O)N2CCCC2C(=O)Nc2ccc3c(c2)OCO3)c1 (centres undefined)	29.9µM	-	-	-	-	-
CN(C)c1ccc(O)c2c1CC1CC3[C@@H](N(C)C)C(=O)C(C(N)=O)=C(O)[C@]3(O)C(=O)C1=C2O (some centres undefined)	-	.	-	?	-	-
O=[N+]([O-])c1ccc(Nc2ccccc2)c2nonc12	-	.	-	?	-	-
C=CC(C)=C[C@@]1(C)SC(=O)C(C)=C1O	.	.	.	.	.	-
Cc1cc(C)n2nc(-c3cccc(Br)c3)cc2n1	-	.	-	-	-	-
COc1ccc(C(=O)Nc2ccc3nc(SCC(=O)N4CCCC4)sc3c2)cc1	.	.	.	.	.	-
CCOc1ccc(S(=O)(=O)NCC(c2ccc(N(C)C)cc2)N2CCCC2)cc1 (centres undefined)	.	.	.	.	.	-
O=C(CCN1CCCCC1)c1ccccc1	15µM	-	-	-	-	-
CCOc1ccc(S(=O)(=O)O)c2cccnc12	.	.	.	.	.	-
O=C1NC(=Nc2ccccc2Cl)S/C1=C\c1cccc([N+](=O)[O-])c1	26.7µM	.	-	-	-	?
O=C(Nc1nnc(SCC(=O)N2CCCCC2)s1)c1ccc(F)cc1F	-	.	-152	-	-	-
Cc1ccc(S(=O)(=O)Cc2nc(-c3ccc(C(=O)NCc4ccccc4)cc3)oc2C)cc1	.	.	.	.	.	-
CCc1ccc(NC(=O)C(C)Sc2nc(-c3ccco3)c(C#N)c(=O)[nH]2)cc1 (centres undefined)	23.8µM	.	-	-	-	?
COC(=O)/C=C1/SC(=NC(=O)c2ccc(Cl)cc2)NC1=O	34µM	.	-	.	-	?
CCCCCCCNC(=O)C1(CC2CC(c3ccc(Cl)cc3)=NO2)CCN(C(=O)CCCCCBr)CC1 (centres undefined)	-	.	-89	-	-83	-
CCOC(=O)c1cnn(CCOC(=O)c2ccc(OC)cc2)c1NC(=O)c1ccc(OC)cc1	-	-	-	.	-	-
CCCCCC(=O)Nc1cccc(C2=NOC3(C2)C[C@@H](C(N)=O)N(C(=O)c2cc([N+](=O)[O-])cc([N+](=O)[O-])c2C)C3)c1 (some centres undefined)	-	-	-	?	-	-
CCN(CC)c1ccc(CNc2nc3ccccc3n2CC)cc1	-	-	-	-	-	-
Cc1cccc(NC(=O)CCN2CCN(C/C=C/c3ccccc3)CC2)c1	-	-	-	-	-90.6	-
OC[C@H]1OC(O)(CN2CCOCC2)[C@H](O)[C@@H]1O (some centres undefined)	.	-	.	.	.	-
C=CC(C1=CC(=O)C(OC)=C(OC)C1=O)c1ccccc1 (centres undefined)	.	.	.	.	.	1µM
CCOc1ccc(-n2c(C)nc3c(cnn3-c3ccc(Cl)cc3)c2=O)cc1	-	-	-	-	-	-
SMILES	PLK1 PBD block	CBFb-RUNX1 inh	hERG WT inh	MBNL1 CUG block	KCNH2 3.1 block	VDR inh
CCOc1cccc2sc(N(CCCN(C)C)C(=O)c3ccc(S(=O)(=O)N(C)Cc4ccccc4)cc3)nc12	-	.	-74	-	.	-
CCOC(=O)C1=NN(c2ccccc2)C(=O)/C1=C\c1ccc(N(C)C)cc1	1.89µM	-	-	-	-	?
Cc1cc(C)cc(OCC(=O)NNC(=S)NC(=O)C2CC2)c1	-	.	-	-	-70	-
CN(C)c1ccc(N=Cc2ccco2)cc1	-	-	-	?	-	2µM
COc1ccc(N(CC(=O)Nc2cc(OC)cc(OC)c2)S(=O)(=O)c2c(C)noc2C)cc1	.	.	.	.	.	-
O=C(CNC1CCCCCC1)c1cccs1	29.9µM	-	-	.	-	?
COc1cc(=O)[nH]c(SC(C)C(=O)Nc2nc3c(s2)CCCC3)n1 (centres undefined)	-	.	-	-	-	-

Screening results as filed in PubChem BioAssay.
